Most compounds without a hit are left out; they make up all but 13% or so of the library.
HCV inh: qHTS Assay for Inhibitors of Hepatitis C Virus (HCV). Huh7.5.1 HCVcc-Cre infection, luciferase reporter, 44 h. Potency, µM (titrated, usually from 41.8 µM), hits mostly inhibitors. hit rate 3.4% among 340,000
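Infectious HCVcc-Cre (~0.5 moi) was added to cells just after compound, with cells seeded 4 h earlier at 1,000 per well. Luciferase activity after 44 h culture reported infection; substrate was incubated 15 min at room temperature before reading.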
HCMV antiviral: qHTS Assay for inhibitors of the human cytomegalovirus (HCMV) | hit rate 4.5% among 410,000 | AID 1259415, 2018 | activity change, negative = inhibition, % at 57.5 µM | HFF cells, HCMV-luciferase reporter, 72 h; active compounds read low; in the data active means activity change below about -60%; inconclusive means no clear call, values can overlap the other calls; inactive means above about -39%
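Cell-based, HFFs, 1000 cells/well, 16 h 37C; cpds in DMSO + HCMV-luc, MOI 1 PFU/cell; 72 h 37C; OneGlo luminescence after 5 min RT; norm. to buffer vs Salinomycin 10uM.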
Pf growth 48h: Primary qHTS for delayed death inhibitors of the malarial parasite plastid, 48 hour incubation. P. falciparum luciferase growth in erythrocytes, 48 h. Potency, µM (series often up to 28.7 µM), usual class: inhibitors. hit rate 5.9% among 310,000. AID 504832, 2011
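Growth was read as firefly luciferase luminescence after a 48 h, 37 C, 5% CO2 exposure of compounds to reporter-bearing P. falciparum cultures (0.1% parasitemia, 2% hematocrit final) in Albumax-supplemented RPMI 1640.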
Pf growth 96h: Primary qHTS for delayed death inhibitors of the malarial parasite plastid, 96 hour incubation. P. falciparum luciferase reporter growth, 96 h. Potency, µM (highest dose often 28.7 µM), actives largely listed as inhibitors. hit rate 6.9% among 320,000
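Two-generation exposure (96 h) targets delayed-death phenotype. Reporter parasites carrying integrated firefly luciferase, in red cells at 2% hematocrit and 0.05% parasitemia final, kept at 37 C, 5% CO2; luminescence loss indicates inhibition.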
Numbers stand for hits; [ ] = remark or other dose. Unless noted, the call rests on the fitted dose curve; in most records, active means well fitted inhibition curve with a large enough effect; inconclusive means small, poorly fitted or top-dose-only effect, or another doubt; inactive means no such curve, though single readings can be large or run the other way.

O=C(Cn1c(=O)nc(-c2ccccc2)c2cc(Cl)ccc21)Nc1ccc(F)c(Cl)c1 was read as HCMV antiviral inactive.
`O=C(OCCc1cc2ccccc2c(=O)o1)c1ccccc1C(F)(F)F` gave HCV inh 22µM, HCMV antiviral inactive, Pf growth 48h inconclusive and Pf growth 96h inconclusive.
`Cc1ccc(-n2c3nc(=O)[nH]c(=O)c-3cc3c(C)nn(-c4ccccc4)c32)cc1C` gave HCMV antiviral inactive.
For C#CC1(O)C=CC2C3CCC4=CC(=O)CCC4C3CCC21CC (configuration not stated) the results were HCV inh inactive, HCMV antiviral inactive, Pf growth 48h inconclusive and Pf growth 96h 8.5µM.
`COC(=O)C1=C(C(=O)OC)[C@]2([C@H]3CCCCN[C@@H](Cc4ccccc4)C(=O)N3Cc3ccccc3)C=C[C@H]1O2` gave HCV inh 11µM and HCMV antiviral -70.
For C[n+]1ccn(CC(=O)c2ccc(Br)cc2)c1 the results were HCV inh inactive, HCMV antiviral inconclusive, Pf growth 48h 12µM and Pf growth 96h 9.3µM.
For CC(Sc1cn(CCNC(=O)c2ccccc2F)c2ccccc12)c1ccccc1 (configuration not stated) the results were HCMV antiviral inactive.
Screening C=CCc1ccc(OC)cc1 returned HCV inh inactive, HCMV antiviral inactive, Pf growth 48h inactive and Pf growth 96h inactive.
`Cc1ccc(S(=O)(=O)N2CCC(C(=O)N3CCCC3C(=O)N[C@@H](CC(C)C)C(=O)NCC(N)=O)CC2)cc1` (some centres not stated) gave HCV inh 1µM, HCMV antiviral inactive, Pf growth 48h inconclusive and Pf growth 96h 6.6µM.
Cc1cc(C)cc(OCCSc2nc3ccc(NC(=O)c4ccc5c(c4)OCO5)cc3s2)c1 was read as HCMV antiviral inactive.
For CCC(=O)N1CCc2cc(Br)cc(S(=O)(=O)CCC(=O)N3CCN(c4ccccc4F)CC3)c21 the results were HCMV antiviral inactive.
`CCOC(=O)c1c(C)[nH]c(C)c1S(=O)(=O)N1CCC(C(=O)N2CCN(c3ccccc3)CC2)CC1` gave HCMV antiviral inactive.
COC(=O)c1ccc2nc(-c3ccc(Cl)cc3)c(Cc3ccccc3)n2c1 was read as HCMV antiviral inactive.
COc1cccc(/C=C2\SC(=S)N(CCC(=O)NCCc3ccc(O)cc3)C2=O)c1 was read as HCV inh inconclusive, HCMV antiviral -100.4, Pf growth 48h inconclusive and Pf growth 96h inconclusive.
Screening Cn1c(Cn2nnc3ccccc32)nnc1SCC(=O)N1c2ccccc2Sc2ccccc21 returned HCV inh inconclusive, HCMV antiviral inactive, Pf growth 48h inconclusive and Pf growth 96h 10µM.
COc1cccc(C(=O)/C=C/Nc2ccc(S(=O)(=O)Nc3nc(C)cc(C)n3)cc2)c1 was read as HCV inh inactive, HCMV antiviral inactive, Pf growth 48h inactive and Pf growth 96h 2.1µM.
CCOC(=O)c1c(C)nc2c(c1-c1ccccc1)C(=O)c1ccccc1-2 was read as HCV inh inconclusive, HCMV antiviral -101, Pf growth 48h inactive and Pf growth 96h inactive.
Screening CCn1cc(S(=O)(=O)c2cc(C)cc(C)c2)c(=O)c2cc(F)c(N3CCN(c4ccccc4)CC3)cc21 returned HCMV antiviral inactive.
Screening CCOC(=O)[C@]12CCCC=C1N(Cc1ccccc1)C(=O)[C@H](CC(=O)NCCCN1CCCC1=O)C2 returned HCMV antiviral inactive.
COc1ccc(CCC(=O)N/N=C\c2cccs2)cc1 was read as HCV inh inactive, HCMV antiviral inactive, Pf growth 48h 9.3µM and Pf growth 96h inactive.
CCCn1c(SCc2nc(-c3ccccc3OCC)no2)nnc1-c1ccc(Cl)cc1 was read as HCMV antiviral inactive.
`COCCCN1C(=O)c2ccc(C(=O)Nc3ccccc3Cl)cc2C1=O` gave HCV inh inactive, HCMV antiviral inactive, Pf growth 48h inactive[0.00184 µM] and Pf growth 96h inconclusive.
For COc1ccccc1CC(=O)Nc1sc2c(c1C(N)=O)CCCC2 the results were HCV inh 20µM, HCMV antiviral inactive, Pf growth 48h inconclusive and Pf growth 96h inactive.
For COc1ccc(C2=C(N3CCN(c4cccc(C)c4)C(C)C3)c3ccccc3C2=O)cc1 (configuration not stated) the results were HCMV antiviral inactive.
Screening CCOC(=O)c1c(NC(=O)CCCOc2ccccc2C)sc2c1CCC(C)C2 (configuration not stated) returned HCMV antiviral inactive.
Screening COc1ccc(S(=O)(=O)NCCc2ccccn2)cc1 returned HCV inh inactive and HCMV antiviral inactive.
Cc1cn2c(=O)cc(COc3ccc(C(C)(C)C)cc3)nc2s1 was read as HCMV antiviral inactive.
`COc1ccc(CNC(=O)C2=C(C)C(=O)OC23CCCCC3)cc1OC` gave HCMV antiviral inactive.
Screening CCn1c(CNc2ccc(F)cc2)nnc1SCC(=O)Nc1ccc(OC)cc1 returned HCV inh inactive, HCMV antiviral inactive, Pf growth 48h inconclusive and Pf growth 96h inactive.
CCn1cc(/C=C(\NC(=O)c2ccc(OC)cc2)C(=O)N2CCN(C)CC2)c2ccccc21 was read as HCV inh inactive, HCMV antiviral inactive, Pf growth 48h inconclusive and Pf growth 96h 13µM.
COC(=O)c1ccc2c(c1)C(C)(C)C(/C=C/c1ccc(OC)c(OC)c1OC)=[N+]2C was read as HCV inh 10µM, HCMV antiviral -104.9, Pf growth 48h 2.33µM and Pf growth 96h 2.33µM.
Screening COC(=O)c1cc(NS(=O)(=O)c2ccc(N3CCOCC3)c(NC(C)=O)c2)cc(C(=O)OC)c1 returned HCV inh inactive, HCMV antiviral inactive, Pf growth 48h inactive and Pf growth 96h inconclusive.
Screening O=C1CN(C(=O)COc2ccc(Cl)cc2Cl)c2ccccc2N1 returned HCV inh inconclusive, HCMV antiviral inactive, Pf growth 48h inconclusive and Pf growth 96h inactive.
`CCOc1ccc(-n2c(SCC(=O)Nc3ccc(F)cc3)nc3c([nH]c4ccccc43)c2=O)cc1` gave HCMV antiviral inactive.
`Cc1ccccc1Oc1nc2c(C)cccn2c(=O)c1/C=C(\C#N)C(=O)NC1CCS(=O)(=O)C1` (configuration not stated) gave HCV inh inactive, HCMV antiviral inactive, Pf growth 48h 5.9µM and Pf growth 96h 12µM.
Fc1ccc(COc2cccc(CNCc3ccncc3)c2)cc1 was read as HCV inh inconclusive, HCMV antiviral -71, Pf growth 48h inactive and Pf growth 96h inconclusive.
For CCC1=NN(C(=O)c2ccc(C)cc2)C(O)(c2ccc(Br)cc2)C1 (configuration not stated) the results were HCV inh inactive, HCMV antiviral inactive, Pf growth 48h inactive and Pf growth 96h 13µM.
CC(C)(C)c1ccc(C(=O)NC(=S)NCc2cccnc2)cc1 was read as HCV inh 22µM, HCMV antiviral -78, Pf growth 48h inactive and Pf growth 96h inactive.
O=C(CCCn1c(=O)[nH]c2ccc(Br)cc2c1=O)N1CCN(c2cccc(Cl)c2)CC1 was read as HCMV antiviral -100.

Assay outcomes as filed in PubChem BioAssay.
